Results as given in PubChem BioAssay (NCI).
This is part of a sample that, as a whole, favours compounds with a hit. Of some 83,000 tested, about 20% had one in any assay.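 Single-dose data. Exposure time 48 hours. Values below 10 considered active.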 Active and inactive are the calls of the source.

Key:
Experiment in all cases: NCI-60 one-dose screen, 48 h (100 = growth as untreated, 0 = no growth, -100 = all killed)
Details in all cases: 10 µM unless noted
[1] = tested on: T-47D breast
[2] = tested on: BT-549 breast
[3] = tested on: MDA-MB-435 melanoma
[4] = tested on: SW-620 colon
[5] = tested on: MCF7 breast
[6] = tested on: HCT-116 colon
[7] = tested on: HCC-2998 colon
[8] = tested on: KM12 colon

Measured: growth

O=C1/C(=C2\SC(=S)N(C3CC3)C2=O)SC(=S)N1C1CC1
inactive: [1] 94.6% | [2] 97.5% | [3] 103% | [4] 98.4% | [5] 91.6% | [6] 100% | [7] 102% | [8] 101%

[2H]C([2H])([2H])Oc1ccc(F)cc1/C=C/C(=O)/C=C(O)/C=C/c1cc(F)ccc1OC([2H])([2H])[2H]
inactive: [1] 73.5% | [2] 93.3% | [3] 84.5% | [4] 102% | [5] 70% | [6] 83.9% | [7] 105% | [8] 98.4%

CCN(CC)CCN1C(=O)c2cccc3c(/C=C/CN4C(=O)c5cccc6cccc(c56)C4=O)ccc(c23)C1=O
active: [5] 4.8%
inactive: [1] 94.8% | [2] 89.8% | [3] 103% | [4] 90.4% | [6] 95.5% | [7] 105% | [8] 63.6%

CC[N+]1(CC)CC[N+]2(CCCC(C)CC2)CC1 (stereo not drawn)
inactive: [1] 103% | [2] 113% | [3] 110% | [4] 103% | [5] 96% | [6] 104% | [7] 99.9% | [8] 104%

COc1ccc(C2=NN(C(C)=O)C(c3cn(-c4ccccc4)nc3-c3ccc(Cl)cc3)C2)cc1 (stereo not drawn)
active: [1] 7.93% | [6] -11.6%
inactive: [2] 48.4% | [3] 34.2% | [4] 17.3% | [5] 21.8% | [7] 36.3% | [8] 29.6%

O=C(/C=C/c1ccccc1)c1ccc(Nc2nc(Nc3ccc(F)cc3)nc(Nc3ccc(Cl)cc3)n2)cc1
inactive: [1] 62.1% | [2] 101% | [3] 95.7% | [4] 90.4% | [5] 30.2% | [6] 49.6% | [7] 70.8% | [8] 91.6%

S=c1nc2oc(-c3ccccc3)c(-c3ccccc3)c2c(/N=C\c2ccco2)[nH]1
inactive: [1] 65.9% | [2] 103% | [3] 108% | [4] 101% | [5] 93.1% | [6] 84.4% | [7] 109% | [8] 94.1%

C#Cc1cccc(Nc2nc(C)nc3cc(NC(=O)CCl)ccc23)c1
active: [1] -55.3% | [2] -71.2% | [3] -51.1% | [4] -63.6% | [5] -68% | [6] -65.2% | [7] -88.1% | [8] -73.7%

Cn1cc(-c2csc(-c3cn(CCCN4CCOCC4)c4ccccc34)n2)c2cccnc21
inactive: [1] 62.1% | [2] 88.7% | [3] 91.6% | [4] 94.6% | [5] 85.6% | [6] 84.4% | [7] 92.9% | [8] 85.4%

CCN1CCN(C(=O)[C@]23CC[C@@H](C)[C@H](C)[C@@H]2C2=CC[C@@H]4[C@@]5(C)C/C(=C/c6cccnc6)C(=O)C(C)(C)[C@@H]5CC[C@@]4(C)[C@]2(C)CC3)CC1
inactive: [1] 22% | [2] 41.2% | [3] 24% | [4] 13.3% | [6] 10.3% | [7] 19.6% | [8] 18.2%
active: [5] 8.54%

CN(Cc1cnc2nc(N)nc(N)c2n1)c1ccc(C(=O)NC(CCC(=O)O)C(=O)O)cc1Br (stereo not drawn)
inactive: [1] 44.3% | [2] 61.9% | [3] 39.5% | [4] 28.6% | [5] 19% | [6] 19.8% | [7] 57.1% | [8] 28.4%

COc1ccccc1C(=O)Nc1cccc(NC(=O)c2ccoc2C)c1
inactive: [1] 45.1% | [2] 44% | [4] 28.2% | [5] 24.6% | [6] 15.3% | [7] 67.2% | [8] 21.1%
active: [3] -15.8%

Cc1[nH]c(C2CC(c3ccc(C(F)(F)F)c(F)c3)=NN2c2ccccc2)c(C)c1C(=O)NCC(F)(F)F (stereo not drawn)
inactive: [1] 65.9% | [2] 103% | [3] 98.1% | [4] 99.1% | [5] 56.5% | [6] 82.4% | [7] 96.5% | [8] 87.5%

COc1cccc(Nc2ncnc3cc(NC(=O)CCl)ccc23)c1
active: [1] -32.6% | [2] -28.7% | [3] -82% | [4] -73.6% | [5] -8.63% | [6] -53.8% | [8] -68.5%
inactive: [7] 23%

Fc1ccc2[nH]cc(-c3nc(-c4c[nH]c5ccncc45)cs3)c2c1
active: [1] -30.3% | [3] -75.3% | [4] -63.5% | [5] -46.7% | [6] -85.6% | [7] -74.3% | [8] -67.1%
inactive: [2] 70%

COc1cc(/C=C/C(=O)/C=C(O)/C=C/c2ccc(OC(=O)C34CC5CC(CC(C5)C3)C4)c(OC)c2)ccc1OC(=O)C12CC3CC(CC(C3)C1)C2
inactive: [1] 97.9% | [2] 104% | [3] 106% | [4] 98.4% | [5] 98.5% | [6] 89.9% | [7] 106% | [8] 113%

O=c1ccc(=O)n(-c2nc(-c3ccc([N+](=O)[O-])cc3)cs2)[nH]1
inactive: [1] 98.5% | [2] 98.5% | [3] 99.1% | [4] 101% | [5] 90.1% | [6] 95.2% | [7] 106% | [8] 99.6%

O=C1NC(=O)/C(=C/c2c(-c3ccccc3)nc3sc(COc4ccccc4)nn23)S1
inactive: [1] 89.4% | [2] 92.8% | [3] 102% | [4] 105% | [5] 83.5% | [6] 89.3% | [7] 107% | [8] 100%

CC(C)(C)c1cc(Cl)c(O)c(CNCCO)c1
inactive: [1] 98.7% | [2] 109% | [3] 101% | [4] 86.4% | [5] 96.3% | [6] 99.1% | [7] 104% | [8] 111%

C[n+]1ccc(CCc2c[nH]c3ccccc23)cc1
inactive: [1] 72.6% | [2] 98.2% | [3] 104% | [4] 100% | [5] 93.2% | [6] 97.2% | [7] 92.6% | [8] 70.8%

COc1ccc(-c2nn(-c3ccccc3)cc2/C=C/C(=O)NNC(=O)Nc2ccc(C)cc2)cc1
inactive: [1] 92.3% | [2] 114% | [3] 99.9% | [4] 95.1% | [5] 91.9% | [6] 77.7% | [7] 96.7% | [8] 101%

Oc1c(CN2CCC(N3CCCCC3)CC2)cc(Cc2cc(CN3CCC(N4CCCCC4)CC3)c(O)c3ncccc23)c2cccnc12
inactive: [2] 27% | [4] 29.1% | [6] 13% | [7] 32.9% | [8] 21.7%
active: [1] 7.31% | [3] -13.1% | [5] 6.62%

N#C/C(=C\c1ccc(-c2cccc(C(F)(F)F)c2)o1)c1ccccc1
inactive: [1] 35.6% | [2] 96.6% | [3] 99.1% | [4] 92.3% | [5] 25.7% | [6] 80.4% | [7] 100% | [8] 79.3%

CCNC(=O)Oc1ccc(/C(=C(/C)Cc2ccc(OC)cc2)c2ccc(OCCN3CCCCC3)cc2)cc1
inactive: [1] 42.5% | [2] 92.5% | [3] 68.1% | [4] 77.8% | [5] 29.9% | [6] 49.2% | [7] 67.9% | [8] 67.8%

O=C(/C=C/c1ccc(Oc2ccc(Br)cc2)cc1)c1ccc(Br)cc1
inactive: [1] 92.3% | [2] 110% | [3] 93% | [4] 93.7% | [5] 73% | [6] 97.6% | [7] 95.5% | [8] 95.7%

c1nc2ccc(-c3cc4ccc5[nH]ncc5c4c4c3CCCC4)cc2[nH]1
active: [6] 7.07%
inactive: [1] 60.3% | [2] 34.1% | [3] 21.2% | [4] 39.4% | [5] 59% | [7] 75.5% | [8] 30.8%

CCN1C(=O)N(CC)C2C1NN=c1s/c(=C\c3cnc(C)n3C)c(=O)n12 (stereo not drawn)
active: [3] -69.1% | [4] 9.38%
inactive: [1] 24.9% | [2] 50.1% | [5] 14.5% | [6] 23.2% | [7] 45.6% | [8] 16.1%

CC1CCN(C(=O)CCCl)c2ccccc21 (stereo not drawn)
inactive: [1] 121% | [2] 96.3% | [3] 123% | [4] 91.3% | [5] 97.5% | [6] 97.3% | [7] 86.1% | [8] 102%

CSC(SC)=C(C#N)c1nc2ccccc2s1
inactive: [1] 33.2% | [2] 13.1% | [3] 76.5% | [4] 81.5% | [5] 47.3% | [6] 14.2% | [7] 82.2% | [8] 58.3%

CC1(C)C(N)=Nc2cc(OCCCN3Cc4ccccc4C3)c(OCC3CC3)cc21
inactive: [1] 45.8% | [2] 76.5% | [3] 66.6% | [4] 87.8% | [5] 50.4% | [6] 49.2% | [7] 11.9% | [8] 84.2%

COc1cccc(/C=C/C(=O)c2cccc(Nc3nc(Nc4ccccc4)nc(Nc4ccccc4)n3)c2)c1
inactive: [1] 53.5% | [2] 99% | [3] 91.4% | [4] 40.5% | [5] 21.9% | [6] 12.8% | [7] 21.6% | [8] 62.8%
